# From PubChem
# Most compounds without a hit are left out; they make up all but 9.6% or so of the library.
# PTEN del growth – PTEN-deleted cell growth suppression; HCT116 PTEN-null viability, CellTiter-Glo, 60 h; hits give low values; viability, % at 10 µM; 140,000 tested, 1.2% active; AID 827;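 active = viability at or below a set limit, 4 SD under the median of all tested compounds, cut at about 3.7% in these data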;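 note: PTEN knockout HCT116 line with beta catenin targeted HCT116 as companion control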
# Insulin prom up – MIN6 insulin promoter up-regulation. 190,000 tested, 0.3% active. MIN6 insulin promoter-GFP reporter, high-content imaging; hits give high values. AID 1625. z-score at 5 µM;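 active = z-score above 3 at 5 µM with at least 500 cells counted in the well; inconclusive = wells under 500 cells, flagged as cytotoxic or low count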
# Autophagy mod – autophagy modulation, high-content screen. 190,000 tested, 0.98% active. MEF GFP-LC3 puncta imaging; test concentration mostly 10 µM. calls only at 10 µM (by protocol). AID 463193;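 active = percentage of spot-positive cells more than 3 SD above its plate mean, without a fluorescence outlier flag or 80% toxicity; inconclusive = no clear call, values can overlap the other calls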
# bCat KO growth – beta-catenin-lacking colon tumor cell growth suppression. 140,000 tested, 1.5% active. viability, % at 10 µM. HCT116 beta-catenin knockout viability, CellTiter-Glo, 60 h; hits give low values;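 active = viability at or under a set limit, the compound median less 4 SD, cut at about 6% in these data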
# L major viab – Leishmania major promastigote growth inhibition | Leishmania major promastigotes, resazurin fluorescence viability | 200,000 tested, 9% active | AID 1063 | inhibition, % at 10 µM; in the data active = inhibition above about 50%;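 note: promastigotes grown with compound for 44 hours at 28 °C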
# INS promoter inh – TRM-6 insulin promoter activity inhibition; TRM-6 cells (human fetal islet line), insulin promoter-eGFP reporter, imaging; reporter expression induced with tamoxifen; inhibition, % at 2 µM; AID 1273; 130,000 tested, 0.9% active;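 active = inhibition above the mean plus 3 SD, with well images judged a real hit on visual review, cut at about 60% in these data, passing the limit was not always enough; inconclusive = inhibition over the cutoff but images rejected on review; inactive = inhibition not above the cutoff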
# A number is an active result; n = inactive; u = inconclusive; x = no result shown; + = active, no number.
SMILES,PTEN del growth,Insulin prom up,Autophagy mod,bCat KO growth,L major viab,INS promoter inh
CC(C)Cn1c(N)c(C(=O)NCC2CCCO2)c2nc3ccccc3nc21 (centres undefined),n,n,n,n,59,n
O=C(CCc1nc2ccccc2s1)OCc1ccccc1,n,n,n,n,56,n
Cn1c(NC(=S)Nc2ccccc2)nc2ccccc21,n,n,n,n,n,n
CCN1CCN(c2nc(-c3cccs3)nc3ccccc23)CC1,n,n,n,n,n,x
COc1cc(/C=N/NC(=O)c2ccc(C)nc2)cc([N+](=O)[O-])c1O,x,x,n,x,n,x
O=C1C(N2CCOCC2)=C(n2nnc3ccccc32)C(=O)c2ccccc21,2.1,u,n,2.0,100,n
CC1CCN(c2nc(CN3CCCCC3)nc3scc(-c4ccccc4)c23)CC1,n,n,n,n,91,n
COc1ccc(CCNC(=O)CCS(=O)(=O)c2ccc3c(c2)CCN3C(C)=O)cc1OC,n,n,n,n,n,n
CCOC(=O)CSc1nn(-c2ccccc2)c(=S)s1,x,n,n,x,n,n
COC(=O)c1sc2ccc(C)cc2c1C(=O)OC,n,x,n,n,n,n
CCOC(=O)CSc1nc(C2CC2)cc(-c2ccc(F)cc2)c1C#N,n,n,n,n,n,x
COc1ccc(NC(=O)CN(C)CC(=O)Nc2cccc(S(=O)(=O)N(C)c3ccccc3)c2)cc1,x,n,n,x,81,x
COc1cc(OC)cc(C(=O)Nc2ccc(CN3CCCCC3)cc2)c1,x,n,n,x,n,x
O=C(O)Cc1ccc(NC(=O)c2ccc(NC(=O)c3ccco3)cc2)cc1,n,n,n,n,n,n
COc1ccccc1NC(=O)Cn1nnc(-c2ccccc2NS(=O)(=O)c2ccccc2)n1,n,n,n,n,51.2,n
COCCNC(=O)c1c(NC(=O)c2nc(SC)ncc2Cl)sc2c1CCCC2,n,n,+,n,n,x
Cc1cc(=O)[nH]c2c1c(C)nn2C(C)(C)C,x,n,x,x,x,x
CC(C)N1C(=O)/C(=C/c2nc3ccccc3c(=O)n2-c2ccccc2)c2ccccc21,2.1,n,n,2.5,100,n
CC1CN(C2=Nc3cccc4cccc2c34)CC(C)O1 (centres undefined),x,n,n,x,n,x
CCOC(=O)C1=C(N)n2c(s/c(=C\c3ccco3)c2=O)=C(C(=O)OCC)C1c1ccco1 (centres undefined),n,n,n,n,n,n
CCOc1cc(C(=O)Nc2ccc([N+](=O)[O-])cn2)cc(OCC)c1OCC,n,n,n,n,n,n
COc1cc(/C=N/n2cnnc2)ccc1OCc1ccccc1,n,n,n,n,80,n
O=C(O)COc1ccc2c3c(c(=O)oc2c1)CCCC3,x,x,n,x,n,n
COc1ccccc1OCC(=O)Nc1ccc(-c2nnc(-c3ccco3)o2)cc1,x,n,n,x,n,n
Cc1ccc(C(C(=O)NC2CCCCC2)N(C(=O)CCCC(=O)Nc2ccccn2)c2ccc3c(c2)OCCO3)cc1 (centres undefined),n,n,n,n,68,n
SMILES,PTEN del growth,Insulin prom up,Autophagy mod,bCat KO growth,L major viab,INS promoter inh
CN(Cc1ccccc1)CC(O)COc1ccc(CNCCc2cccnc2)cc1 (centres undefined),x,n,n,x,83,x
Cc1ccc(OCC(=O)NNC(=S)NC(=O)C(C)(C)C)c(Br)c1,x,n,n,x,n,x
CCCCCOc1ccc(Br)cc1CSC(=N)N,0.8,n,n,1.3,100,n
CC(C)c1nc2cc3ccccc3cc2[nH]1,n,n,n,n,n,86
CCC(c1nnnn1Cc1ccccc1)N(Cc1ccco1)Cc1cc2cc(OC)ccc2[nH]c1=O (centres undefined),n,n,n,n,n,x
CCSC1=NC(C)(C)C=C(C)N1,n,n,n,n,n,n
c1cncc(CNc2ccc3c(c2)OCO3)c1,n,x,n,n,52.1,n
Cc1ccc(C(=O)c2c(C)oc3c2C(=O)C(=O)c2ccccc2-3)cc1,1.1,n,n,0.8,100.4,n
COc1ccc(C2/C=C\CN(C(=O)CC(C)C)CC(=O)N2Cc2ccc(F)cc2)cc1 (centres undefined),x,n,x,x,x,x
CCC1Oc2ccc(C)cc2N(CC(=O)N(Cc2ccncc2)Cc2ccco2)C1=O (centres undefined),n,x,n,n,80.1,n
O=C(Nc1cc(=O)[nH]c(=O)[nH]1)c1cccc(Br)c1,x,n,n,x,n,n
COc1cc(Br)cc(CN2CCN(C/C=C/c3ccccc3)CC2)c1O,n,n,n,n,88,n
C/C(=N\Nc1ccc(C(F)(F)F)cn1)c1ccc(S(=O)(=O)NCc2ccco2)cc1,n,n,n,n,75,n
COc1cc(NCc2ccccc2O)c2ncccc2c1,x,n,x,x,x,x
Cc1nc2cc(NC(=O)N(C)c3ccc4ccccc4c3)ccc2o1,n,n,n,n,n,71
N=C1C(=O)OCC1c1ccccc1NC(=O)CN1CCOCC1 (centres undefined),n,n,n,n,n,n
CCOC(=O)c1cc(-c2ccccc2)n(CC(=O)O)c1C,n,n,+,n,n,n
CC(C)(C)N1NC(=O)Nc2ccccc2C1=O,n,n,n,n,n,n
Cc1cc(C(=O)COC(=O)c2ccc(CO)cc2)c(C)n1CC1COc2ccccc2O1 (centres undefined),n,n,n,n,55,n
Cc1ccc2[nH]c(=O)c(CN(CCCN(C)C)C(=O)Nc3ccc(Cl)cc3)cc2c1,n,n,n,n,90,n
O=C(Nc1ccc(OC(F)(F)F)cc1)Nc1cccc([N+](=O)[O-])c1,3.5,n,n,2.9,100,x
C=CCc1c(C)nc(C)nc1N/N=C/c1ccc(F)cc1,n,n,n,n,n,n
CCCCCOc1ccc(CN2CCOCC2)cc1Cl,n,n,n,n,86,x
Cn1cc([N+](=O)[O-])c(C(=O)Nc2nc(-c3ccc(Cl)cc3)cs2)n1,1.4,n,n,2.1,n,n
c1ccc(CCCNCC2COc3ccccc3O2)cc1 (centres undefined),x,n,n,x,91,x
SMILES,PTEN del growth,Insulin prom up,Autophagy mod,bCat KO growth,L major viab,INS promoter inh
Cc1ccc(CN2CCN(C3CCOCC3)CC2CCO)cc1 (centres undefined),x,n,n,x,61.6,x
O=c1[nH]c(N/N=C\c2ccc(F)cc2)nc2ccccc12,x,n,n,x,65,x
CCOc1cccc(C(=O)Nc2ccc(N(CC)CC)cc2)c1,n,n,n,n,n,x
O=C(NCCc1c[nH]c2ccccc12)Nc1cccc2ccccc12,n,x,n,n,n,n
N#C/C(C(=O)Oc1ccccc1)=C1/Nc2ccccc2-c2ccccc21,n,n,+,n,n,n
NS(=O)(=O)c1cccc(NC(=O)Cn2cc(C(F)(F)F)cc(Cl)c2=O)c1,x,n,x,x,x,x
COc1cc(-c2nc(=S)[nH][nH]2)cc(OC)c1OC,x,n,n,x,n,x
O=[N+]([O-])c1ccccc1CNC1CCCCCC1,x,n,n,x,83.2,x
